Test [1] deals with Lysosomal acid glucosylceramidase (Homo sapiens) (UniProt P04062). The test is described as follows: Glucocerebrosidase-p2 (AID 348; in the data active means potency below about 10 µM; further: potency means the concentration at half of the fitted maximal effect). To be noted: purified GBA, blue fluorogenic substrate, 40 min. In a few lines:
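Compounds titrated from 0.6 nM upwards against 0.2 nM enzyme in pH 5.9 citric acid/KH2PO4, taurocholate, tween-20; blue fluorogenic substrate 80 uM, 40 min room temperature, stopped and read Ex 365/Em 440 for AC50.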

A short description of test [2]: AP1 Signaling Pathway (AID 357; active means well fitted curve in either direction with a large enough effect, not every such curve was filed as active;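 further: ME-180 reporter cells stimulated with EGF at its EC50 level; on the % scale 0 is the no-effect control and ±100 the full control effect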). As to conditions: ME-180 AP-1-bla reporter, EGF-induced, beta-lactamase ratio, 5 h; at 7.69 µM (top of the series) unless noted. In a few lines: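 Modulation of EGF-driven AP-1 transcription was assessed with a beta-lactamase reporter in ME-180 cells. Compound and EC50 EGF were co-incubated 5 hours at 37 °C before 2.5-hour CCF4 loading at room temperature and dual-emission reading.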

Test [3] addresses Cytochrome P450 1A2 (Homo sapiens) (UniProt P05177). Put plainly: p450-cyp1a2 (AID 410; calls by dose curve; further: potency means the concentration at half of the fitted maximal effect). To be noted: recombinant CYP1A2, luciferin-ME demethylation, luminescence; series mostly up to 57 µM. In short, it runs like this:
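Luminescent readout of luciferin formed from Luciferin-ME by human CYP1A2; data normalized against complete inhibition by 57 uM furafylline. Enzyme 20nM, substrate 100uM at Km, 100mM KPO4 buffer, 60 min reaction at room temperature.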

The nature of test [4]: NFAT Signaling Pathway (AID 444; active means well fitted curve in either direction with a large enough effect, not every such curve was filed as active;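 further: carbachol stimulus at about its EC50 of 1 µM final; on the % scale 0 is the no-effect control and ±100 the full control effect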). To be noted: Jurkat NFAT-bla M1, carbachol, beta-lactamase ratio, 5 h; at 7.69 µM (top of the series) unless noted. In short, it runs like this:
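Jurkat cells carrying an NFAT-driven β-lactamase reporter and co-transfected muscarinic M1 receptor were treated with compound plus carbachol (1 uM final, an EC50 level) for 5 h at 37 °C. CCF4 loading followed for 1 h at RT; 460/530 nm ratio gave %activity.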

Test [5] is described as follows: Stat Signaling Pathway (AID 446; active means well fitted curve in either direction with a large enough effect, not every such curve was filed as active;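 further: ME-180 cervical cancer cells given 40 pM IL-6 alongside compound; SIE-controlled beta-lactamase reporter measured as 460/530 nm FRET emission ratio; on the % scale 0 is the no-effect control and ±100 the full control effect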). To be noted: ME-180 (cervical carcinoma) SIE beta-lactamase reporter, IL-6 stimulated, 5 h; at 7.69 µM (top of the series) unless noted. In short, it runs like this:
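IL-6/STAT signaling read in ME-180 cells via an SIE beta-lactamase reporter. Stimulus was 40 pM IL-6 (its AC50) for 5 hrs, so both activation and inhibition register.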

The target in test [6] is Glucocorticoid receptor (Homo sapiens) (UniProt P04150). Put plainly: GR-GFP Redistribution (AID 450;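 active means compounds whose dose series gives a full or clear partial fitted curve of increased nuclear translocation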; further: potency means the concentration at half of the fitted maximal effect). To be noted: U2OS GR-GFP nuclear translocation, laser cytometry, 2 h.
The target is the same in test [7]. The test is described as follows: GR-EFC Redistribution (AID 451; calls by dose curve; further: potency means the concentration at half of the fitted maximal effect). As to conditions: CHO-K1 GR-EFC translocation, beta-gal luminescence, 2 h. In short, it runs like this:
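CHO-K1 cells stably expressing nuclear-localized β-gal enzyme acceptor and GR fused C-terminally to the enzyme donor fragment; ligand-driven nuclear translocation restores β-gal by complementation. Compounds titrated up to 46 uM final, 2 h at 37 °C; luminescence read.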

Test [8] addresses Mitogen-activated protein kinase 10 (Mus musculus) (UniProt Q61831). Put plainly: JNK3 AlphaScreen Assay (AID 530; active means well fitted curve in either direction with a large enough effect, not every such curve was filed as active;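 further: kinase came from lysate of stimulated human HepG2 cells; signal reports phosphorylation of biotinylated GST-cJun 1-79 at Ser73 with 10 µM ATP; on the % scale 0 is the no-effect control and ±100 the full control effect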). To be noted: JNK3 lysate, c-Jun phosphorylation; series mostly up to 57.1 µM. In short, it runs like this:
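Inhibitors reduce antibody binding to phosphorylated biotin-cJun, lowering AlphaScreen luminescence. Lysates from HepG2 cells pre-activated by IL-1beta plus TNF-alpha supplied JNK3; compounds were titrated.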
On the technique in general: Alpha assays give light when donor and acceptor beads are brought close together.

The target in test [9] is 3',5'-cyclic-AMP phosphodiesterase 4B (Homo sapiens) (UniProt Q07343). Put plainly: qHTS Assay for Inhibitors of PDE-IV (AID 607; active means well fitted activation curve with a large enough effect in the main read-out, with a control signal flat, not every such curve was filed as active; further: % of control where 0% means no effect). As to conditions: HEK293 ACTOne CNG channel cells, membrane potential fluorescence; series mostly up to 22.9 µM. In short, it runs like this: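 Live HEK293 cells with a modified cyclic nucleotide-gated (CNG) channel report intracellular cAMP via membrane-potential dye fluorescence (ex 535/em 590 nm). Endogenous PDE-IV was targeted. Compounds were tested at up to 22.9 uM final; RO 20-1724 100 uM served as control.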
Background: qHTS replaces the single test concentration by a dilution series.

Test [10] addresses Cytochrome P450 3A4 (Homo sapiens) (UniProt P08684). Put plainly: qHTS Assay for Inhibitors and Substrates of Cytochrome P450 3A4 (AID 884). Further: nearly all actives have a fitted effect of over 50% in size. Further: potency means the concentration at half of the fitted maximal effect. As to conditions: recombinant CYP3A4, Luciferin-PPXE luminescence; series mostly up to 57.1 µM. In a few lines:
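20 nM human CYP3A4 with 25 uM Luciferin-PPXE (at KM) in 200 mM KPO4, preincubated 10 min with compound; NADPH regeneration started a 60 min RT reaction. Luciferin detected by luminescence, normalized to 57 uM ketoconazole as full inhibition.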

Test [11] can be described thus: qHTS Assay for Lipid Storage Modulators (AID 1519; calls by dose curve). As to conditions: Drosophila S3 cells, BODIPY lipid droplet/cell ratio, laser cytometry, cells loaded with oleic acid; for activity change, negative = inhibition: at 57.5 µM (top of the series). In short, it runs like this: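 Cells seeded at 5,000 per well were treated with compounds over a concentration series and loaded with oleic acid (400 uM, as added). Lipid droplet fluorescence (488 nm excitation, 500-530 nm channel) was read by laser-scanning cytometry and normalized to 20 uM Triacsin C.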

The target of test [12] is Dual specificity protein kinase CLK4 (Homo sapiens) (UniProt Q9HAZ1). The test is described as follows: qHTS Assay for Inhibitors of CDC-like Kinase 4 (Kinase-Glo Assay) (AID 1770). Further: on the % scale 0 is the no-effect control and ±100 the full control effect; nearly all actives have a fitted effect of over 65% in size. To be noted: recombinant Clk4, Kinase-Glo ATP depletion luminescence; series mostly up to 66.7 µM. In a few lines: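 Recombinant human Clk4 (25 nM) phosphorylated RS repeat peptide (100 uM) with 1 uM ATP in Tris pH 7.5/MgCl2/EGTA/DTT/Triton buffer for 4.5 h at room temperature. Residual ATP was quantified by Kinase-Glo luciferase luminescence.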

Test [13] concerns the target Ubiquitin carboxyl-terminal hydrolase 1 (Homo sapiens) (UniProt O94782). Put plainly: Inhibitors of USP1/UAF1: Pilot qHTS (AID 504865).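 Further: rhodamine fluorescence freed from ubiquitin-rhodamine substrate followed over time; top concentration of the series differs between compounds; on the % scale 0 is the no-effect control and ±100 the full control effect; nearly all actives have a fitted effect of over 35% in size.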 To be noted: purified USP1/UAF1, Ub-rhodamine cleavage fluorescence; series mostly up to 54.9 µM. In a few lines: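 USP1/UAF1 complex (1nM) preincubated with compound 15 min at room temperature, then Ub-Rho substrate (150nM final) added. Fluorescence read kinetically at 480/540 nm, 6 reads every 60 seconds. Buffer: 50mM HEPES pH 7.8, 0.5mM EDTA, 0.1 mg/ml BSA, 1mM TCEP, 0.01% Tween-20.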

Test [14] can be described thus: Confirmation and Secondary Assay for Modulators of Hemoglobin Beta Chain Splicing at IVS2 654 locus (AID 910).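 Further: per-well total GFP intensity by laser scanning cytometry after 2-day treatment; % of control where 0% means no effect.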 To be noted: HeLa EGFP-654 splicing reporter, GFP fluorescence, 48 h; series mostly up to 38.3 µM. In a few lines: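 HeLa cells stably carrying EGFP interrupted by mutant beta-globin IVS2-654 intron (CMV-driven) were treated with compound for 2 days at 37C; corrected splicing was scored as total peak GFP intensity per well (488 nm excitation, 500-520 nm emission).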

The nature of test [15]: Confirmation and Secondary Assay for Modulators of Hemoglobin Beta Chain Splicing at IVS2 705 locus (AID 930).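 Further: HeLa cells stably expressing the EGFP-705 splicing reporter; GFP fluorescence per well restored by corrected splicing of the IVS2-705 intron in EGFP; % of control where 0% means no effect.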 To be noted: HeLa EGFP-705 splicing reporter, GFP fluorescence, 48 h; series mostly up to 38.3 µM. In short, it runs like this:
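HeLa EGFP-705 reporter; 500 cells/well, o/n 37C 5% CO2; cpd 2 d; 488 ex/500-520 em laser scan; total peak GFP intensity/well. Ref: 500 nM […] antisense PNA.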

In test [16] the target is Rap guanine nucleotide exchange factor 3 (Homo sapiens) (UniProt O95398). Put plainly: Confirmatory qHTS for agonist of cAMP-regulated guanine nucleotide exchange factor 3 (EPAC1) (AID 1645881).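 Further: EPAC1 catalysed release of BODIPY-GDP from Rap1B seen as fluorescence loss; nearly all actives have a fitted effect of over 75% in size.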 To be noted: EPAC1 Rap1B BODIPY-GDP exchange fluorescence; series mostly up to 154 µM.
The target of test [17] is Rap guanine nucleotide exchange factor 4 (Homo sapiens) (UniProt Q8WZA2). Put plainly: Confirmatory qHTS for agonist of cAMP-regulated guanine nucleotide exchange factor 4 (EPAC2) (AID 1645884).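 Further: nucleotide exchange releases bodipy-GDP from Rap1 and this lowers its fluorescence; on the % scale 0 is the no-effect control and ±100 the full control effect; nearly all actives have a fitted effect of over 65% in size.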 As to conditions: EPAC2 GEF activity, Rap1B-BODIPY-GDP fluorescence; series mostly up to 154 µM.
The target in test [18] is Cytochrome P450 3A4 (Homo sapiens) (UniProt P08684). The test is described as follows: qHTS Assay for Activators of Cytochrome P450 3A4 (AID 885). Further: nearly all actives have a fitted effect of over 65% in size. As to conditions: recombinant CYP3A4, Luciferin-PPXE luminescence, 60 min; series mostly up to 57.1 µM. In a few lines:
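Quantitative HTS format: compounds preincubated with 20nM human CYP3A4 and Luciferin-PPXE substrate at KM, reaction started by NADPH regeneration, stopped after 60 min, luciferase luminescence read 20 min later.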

For test [19], the target named is Rap guanine nucleotide exchange factor 4 (Homo sapiens) (UniProt Q8WZA2). The test is described as follows: Confirmatory qHTS for antagonist of cAMP-regulated guanine nucleotide exchange factor 4 (EPAC2) (AID 1645885). Further: potency means the concentration at half of the fitted maximal effect; nearly all actives have a fitted effect of over 25% in size. As to conditions: EPAC2 Rap1B-BODIPY-GDP exchange fluorescence, biochemical; series mostly up to 114 µM.
Where [20] appears, read: measured here: cell count channel max response.
[21] abbreviates: measured here: lipid channel max response.

Records with an inconclusive call do not appear. Calls of active or inactive are those of the source. Unless noted, the call rests on the fitted dose curve; in most records, active means well fitted curve in the direction sought with a large enough effect; inconclusive means small, poorly fitted or top-dose-only effect, or another doubt; inactive means no such curve, though single readings can be large; an effect the other way counts as inactive or inconclusive.

Rap guanine nucleotide exchange factor 3 (Homo sapiens), sequence (O95398 whole entry, looked up): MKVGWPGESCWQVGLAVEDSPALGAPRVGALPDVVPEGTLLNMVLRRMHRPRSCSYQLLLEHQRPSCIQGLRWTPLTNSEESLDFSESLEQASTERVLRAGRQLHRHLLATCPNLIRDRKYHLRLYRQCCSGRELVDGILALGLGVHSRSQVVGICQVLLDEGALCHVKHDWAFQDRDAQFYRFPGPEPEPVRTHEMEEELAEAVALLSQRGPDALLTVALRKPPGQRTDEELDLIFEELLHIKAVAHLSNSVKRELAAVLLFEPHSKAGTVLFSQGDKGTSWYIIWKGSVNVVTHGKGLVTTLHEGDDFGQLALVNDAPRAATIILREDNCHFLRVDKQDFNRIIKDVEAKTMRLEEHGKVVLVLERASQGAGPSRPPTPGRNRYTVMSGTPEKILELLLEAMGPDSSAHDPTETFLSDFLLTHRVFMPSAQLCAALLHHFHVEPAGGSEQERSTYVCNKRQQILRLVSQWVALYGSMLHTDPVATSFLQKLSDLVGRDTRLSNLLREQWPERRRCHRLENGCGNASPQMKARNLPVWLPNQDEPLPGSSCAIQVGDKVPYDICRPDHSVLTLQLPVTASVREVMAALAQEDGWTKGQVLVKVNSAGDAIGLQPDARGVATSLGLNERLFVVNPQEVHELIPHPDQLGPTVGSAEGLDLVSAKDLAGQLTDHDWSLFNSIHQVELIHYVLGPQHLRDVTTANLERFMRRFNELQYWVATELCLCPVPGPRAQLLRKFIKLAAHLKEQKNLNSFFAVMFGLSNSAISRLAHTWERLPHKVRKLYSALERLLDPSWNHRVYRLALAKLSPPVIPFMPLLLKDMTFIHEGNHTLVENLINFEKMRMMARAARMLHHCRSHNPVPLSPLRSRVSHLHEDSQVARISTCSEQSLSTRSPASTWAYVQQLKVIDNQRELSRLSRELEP
Cytochrome P450 3A4 (Homo sapiens), sequence (P08684 whole entry, looked up): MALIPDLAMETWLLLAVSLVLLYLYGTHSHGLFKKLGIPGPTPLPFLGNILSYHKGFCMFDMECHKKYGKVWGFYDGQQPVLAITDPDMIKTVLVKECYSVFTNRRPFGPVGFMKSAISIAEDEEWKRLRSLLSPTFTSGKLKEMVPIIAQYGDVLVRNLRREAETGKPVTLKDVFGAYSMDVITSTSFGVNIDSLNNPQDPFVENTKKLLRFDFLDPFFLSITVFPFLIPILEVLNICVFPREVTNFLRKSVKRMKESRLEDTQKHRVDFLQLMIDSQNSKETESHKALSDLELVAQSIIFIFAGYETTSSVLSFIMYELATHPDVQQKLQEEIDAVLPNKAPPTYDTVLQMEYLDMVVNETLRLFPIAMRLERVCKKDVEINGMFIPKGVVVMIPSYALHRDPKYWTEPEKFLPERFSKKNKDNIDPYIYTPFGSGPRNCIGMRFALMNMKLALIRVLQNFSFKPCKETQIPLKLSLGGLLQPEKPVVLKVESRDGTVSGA
Rap guanine nucleotide exchange factor 4 (Homo sapiens), sequence (Q8WZA2 whole entry, looked up): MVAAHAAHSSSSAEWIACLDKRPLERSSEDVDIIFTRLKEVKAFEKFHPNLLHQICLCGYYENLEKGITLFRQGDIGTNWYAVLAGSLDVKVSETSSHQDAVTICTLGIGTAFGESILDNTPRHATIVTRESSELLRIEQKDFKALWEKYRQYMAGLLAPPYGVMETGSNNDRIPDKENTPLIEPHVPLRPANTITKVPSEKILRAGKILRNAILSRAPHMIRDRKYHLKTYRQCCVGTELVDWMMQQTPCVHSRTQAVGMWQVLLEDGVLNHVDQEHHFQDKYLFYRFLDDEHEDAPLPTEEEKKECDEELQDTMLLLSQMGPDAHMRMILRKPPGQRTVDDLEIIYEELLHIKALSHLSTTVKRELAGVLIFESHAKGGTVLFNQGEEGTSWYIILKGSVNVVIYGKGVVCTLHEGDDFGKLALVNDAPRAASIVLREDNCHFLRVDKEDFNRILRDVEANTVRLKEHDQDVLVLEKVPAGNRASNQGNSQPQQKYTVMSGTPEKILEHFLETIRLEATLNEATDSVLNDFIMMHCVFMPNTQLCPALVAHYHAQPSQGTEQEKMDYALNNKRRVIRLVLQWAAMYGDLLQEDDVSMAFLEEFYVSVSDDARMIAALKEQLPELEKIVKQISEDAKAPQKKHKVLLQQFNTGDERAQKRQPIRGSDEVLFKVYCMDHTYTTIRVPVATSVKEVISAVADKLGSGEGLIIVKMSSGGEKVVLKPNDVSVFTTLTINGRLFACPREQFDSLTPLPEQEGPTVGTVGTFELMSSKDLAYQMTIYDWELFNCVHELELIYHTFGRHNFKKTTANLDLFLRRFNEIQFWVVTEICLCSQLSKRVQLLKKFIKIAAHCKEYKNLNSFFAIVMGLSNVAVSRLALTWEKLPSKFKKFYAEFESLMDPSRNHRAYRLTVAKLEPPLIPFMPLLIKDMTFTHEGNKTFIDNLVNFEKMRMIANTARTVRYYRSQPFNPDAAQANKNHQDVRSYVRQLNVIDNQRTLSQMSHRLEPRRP
Ubiquitin carboxyl-terminal hydrolase 1 (Homo sapiens), sequence (O94782 whole entry, looked up): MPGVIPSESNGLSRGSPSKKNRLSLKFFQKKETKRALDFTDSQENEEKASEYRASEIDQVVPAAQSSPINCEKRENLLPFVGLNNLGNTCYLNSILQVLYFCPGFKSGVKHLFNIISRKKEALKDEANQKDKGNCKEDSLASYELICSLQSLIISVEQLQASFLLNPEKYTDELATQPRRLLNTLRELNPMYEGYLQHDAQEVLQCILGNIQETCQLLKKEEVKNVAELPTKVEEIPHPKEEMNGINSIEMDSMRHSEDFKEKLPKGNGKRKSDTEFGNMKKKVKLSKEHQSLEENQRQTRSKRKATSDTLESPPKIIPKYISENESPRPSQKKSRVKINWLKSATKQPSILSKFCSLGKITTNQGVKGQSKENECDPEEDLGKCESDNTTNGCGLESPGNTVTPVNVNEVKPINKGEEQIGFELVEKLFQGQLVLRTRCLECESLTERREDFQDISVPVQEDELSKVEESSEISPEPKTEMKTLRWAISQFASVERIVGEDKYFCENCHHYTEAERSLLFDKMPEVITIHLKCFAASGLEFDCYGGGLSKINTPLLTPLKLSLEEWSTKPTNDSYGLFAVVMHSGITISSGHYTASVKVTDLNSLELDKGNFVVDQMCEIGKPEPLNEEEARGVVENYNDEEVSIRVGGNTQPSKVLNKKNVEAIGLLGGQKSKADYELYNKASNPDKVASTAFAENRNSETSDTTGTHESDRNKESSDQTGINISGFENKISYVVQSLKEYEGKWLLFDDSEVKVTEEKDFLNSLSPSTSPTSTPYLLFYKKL
Glucocorticoid receptor (Homo sapiens), sequence (P04150 whole entry, looked up): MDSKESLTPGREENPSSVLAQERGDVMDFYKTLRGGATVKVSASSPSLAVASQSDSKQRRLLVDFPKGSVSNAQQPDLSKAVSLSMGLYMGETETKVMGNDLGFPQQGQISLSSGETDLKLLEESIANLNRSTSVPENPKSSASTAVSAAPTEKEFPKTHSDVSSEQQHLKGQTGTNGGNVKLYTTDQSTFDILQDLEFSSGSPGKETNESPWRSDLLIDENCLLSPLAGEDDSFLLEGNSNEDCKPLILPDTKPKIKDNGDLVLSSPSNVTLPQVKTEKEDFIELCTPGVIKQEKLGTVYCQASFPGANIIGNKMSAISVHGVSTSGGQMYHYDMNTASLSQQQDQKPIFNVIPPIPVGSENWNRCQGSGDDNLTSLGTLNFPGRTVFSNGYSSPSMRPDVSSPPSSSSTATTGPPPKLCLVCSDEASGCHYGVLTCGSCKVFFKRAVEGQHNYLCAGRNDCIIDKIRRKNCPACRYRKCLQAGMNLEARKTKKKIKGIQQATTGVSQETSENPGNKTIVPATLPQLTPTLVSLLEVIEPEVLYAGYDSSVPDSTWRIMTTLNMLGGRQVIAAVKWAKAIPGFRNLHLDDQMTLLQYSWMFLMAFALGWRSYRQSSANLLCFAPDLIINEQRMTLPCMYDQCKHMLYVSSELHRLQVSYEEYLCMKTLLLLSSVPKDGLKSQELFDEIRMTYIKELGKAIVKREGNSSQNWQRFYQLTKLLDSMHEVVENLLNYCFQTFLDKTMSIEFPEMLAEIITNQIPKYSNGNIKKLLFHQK
Cytochrome P450 1A2 (Homo sapiens), sequence (P05177 whole entry, looked up): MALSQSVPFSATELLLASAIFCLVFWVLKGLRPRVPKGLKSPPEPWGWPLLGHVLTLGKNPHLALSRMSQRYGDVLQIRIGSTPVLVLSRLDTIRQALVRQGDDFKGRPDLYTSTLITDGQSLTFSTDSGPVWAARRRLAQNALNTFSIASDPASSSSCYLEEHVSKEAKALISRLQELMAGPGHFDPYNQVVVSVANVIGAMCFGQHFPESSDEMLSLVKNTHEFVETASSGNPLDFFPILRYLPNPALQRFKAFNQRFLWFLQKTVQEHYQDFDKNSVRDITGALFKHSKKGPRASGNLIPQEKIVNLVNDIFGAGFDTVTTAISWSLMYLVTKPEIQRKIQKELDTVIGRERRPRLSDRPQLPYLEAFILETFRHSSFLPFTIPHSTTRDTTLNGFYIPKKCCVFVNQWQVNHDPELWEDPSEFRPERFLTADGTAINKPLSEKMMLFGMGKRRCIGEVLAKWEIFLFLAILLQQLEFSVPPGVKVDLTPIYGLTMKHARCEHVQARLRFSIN
Dual specificity protein kinase CLK4 (Homo sapiens), sequence (Q9HAZ1 whole entry, looked up): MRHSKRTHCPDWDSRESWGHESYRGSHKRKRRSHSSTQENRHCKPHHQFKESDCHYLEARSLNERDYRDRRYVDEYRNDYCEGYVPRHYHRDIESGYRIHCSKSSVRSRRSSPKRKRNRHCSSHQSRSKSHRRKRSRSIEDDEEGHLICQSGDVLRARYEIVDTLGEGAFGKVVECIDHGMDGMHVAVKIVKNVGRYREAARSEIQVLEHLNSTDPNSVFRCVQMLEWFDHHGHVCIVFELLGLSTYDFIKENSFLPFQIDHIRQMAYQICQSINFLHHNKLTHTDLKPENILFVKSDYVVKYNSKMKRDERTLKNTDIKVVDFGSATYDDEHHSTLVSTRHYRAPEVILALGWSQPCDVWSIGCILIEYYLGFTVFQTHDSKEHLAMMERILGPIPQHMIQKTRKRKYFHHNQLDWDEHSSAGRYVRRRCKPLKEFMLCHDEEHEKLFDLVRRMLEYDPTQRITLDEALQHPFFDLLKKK

Take `CN1CCN(c2ncc3nc(CCc4ccccc4)c(=O)n(C)c3n2)CC1`: the Potency is > 11.4 µM (inactive) in test [1], 12.6 µM (active) in [3], > 9.22 µM (inactive) in test [6] and > 46 µM (inactive) in test [7]. Besides, the results for the activity change, negative = inhibition in test [2], in test [4] and in test [11] were 14.9% (inactive), 1.74% (inactive) and 3.14% (inactive), respectively. In addition, in test [5], the activity, negative = inhibition is -2.48% (inactive). The Potency result in test [8], in [9], in test [10], in test [12] and in [13] was “inactive” in each case. Moreover, the max response in test [11] (setting [20]) was found to be 18.8%; in test [11] (setting [21]), 18.3%.

With `Cc1cccc2c3c(ccc12)C1=C(C(=O)C3=O)C(C)CO1` (configuration not stated), the Potency result in [14], in test [16] and in [17] was “inactive” in each case. In addition, in [15], the compound was called inactive. Also, the activity change, negative = inhibition in test [11] was 8.95% (inactive). The max response was 9.52% in [11] (setting [20]) and 20.4% in test [11] (setting [21]).

In the case of `O=C1C=CC2=C3c4cc(O)c(O)cc4CC3(O)COC2=C1O` (configuration not stated), the Potency in test [10] was 31.6 µM (active). Moreover, the Potency result in test [18], in [14], in test [16] and in test [17] was “inactive” throughout. Also, the result in test [15] was inactive. Besides, the activity change, negative = inhibition in [11] was 6.15% (inactive). The max response is 11.8% in test [11] (setting [20]) and 21% in test [11] (setting [21]).

On to `CC(C)=CCC/C(C)=C/CC/C(C)=C/CC/C(C)=C/CC/C(C)=C/CC/C(C)=C/CC/C(C)=C/CC/C(C)=C/CC/C(C)=C/CO`, for which the Potency result in [10] and in test [13] was “inactive” in each case. Besides, in [15], the outcome was inactive. For the same compound, the activity change, negative = inhibition in test [11] is 5.78% (inactive). In addition, the max response in test [11] (setting [20]) worked out at 6.17%; in test [11] (setting [21]), 20.4%.

Consider `CCC(=O)OC1CCC2C3CCc4cc(O)ccc4C3CC[C@]12C` (some centres not stated), for which the Potency result in test [14], in test [16] and in [17] was “inactive” throughout. For the same compound, in test [15], the compound was called inactive. The activity change, negative = inhibition in test [11] was 3.26% (inactive). The max response in [11] (setting [20]) turned out to be 9.46%; in test [11] (setting [21]), 15.5%. Besides, the Potency in [19] is 49.4 µM (active).

As for `C[n+]1cccc(C(=O)[O-])c1`, the Potency result in test [10], in [14] and in test [13] was “inactive” throughout. Further, the result in test [15] was inactive. In test [11], the activity change, negative = inhibition was 6.06% (inactive). The max response in test [11] (setting [20]) was -1.12%; in test [11] (setting [21]), 2.73%.

These data come from PubChem BioAssay (NCATS).
